Measured values: PubChem BioAssay AID1865 (National Center for Advancing Translational Sciences (NCATS), 2009)
Several values for one entry are separate records, joined by “and”; a condition that tells them apart may be missing. Equal values may be shown once. Among all 280,000 compounds or so, about 540 (0.19%) were called active. Inconclusive results (about 2%) are left out. Calls follow the shape of the dose curve; as a rule, active = well fitted activation curve with a large enough effect; inconclusive = small, poorly fitted or top-dose-only effect; inactive = flat fitted curve, though single readings scatter. Many of the other results were omitted from the sample, so actives are more common in it than they were. More than one record can exist for a structure, and the calls need not agree.

Test: Quantitative High-Throughput Screen for Regulators of Epigenetic Control; also: nearly all actives have a fitted effect of over 60% in size; as to GFP activation: % of control where 0% means no effect
Conditions: murine LDR cells, GFP reporter derepression, 30 h; series mostly up to 53.9 µM; GFP activation: at the top concentration
From the text: NIH Molecular Libraries Screening Centers Network [MLPCN] NIH Chemical Genomics Center [NCGC] MLSCN Grant: 1 X01 MH079860-01 Assay Provider: Elisabeth D. Martinez, University of Texas SW Medical Center NCGC Assay Overview: The Locus Derepression (LDR) assay detects the derepression or induction of a GFP reporter that is stably integrated in a genomic region of murine cells that is presumably silenced. Transcription of the GFP reporter is controlled by a CMV promoter, which normally is constitutively active. However, this cell line, termed LDR, was selected for lack of constitutive production of GFP. GFP production can be induced by incubating the cells with histone deacetylase or DNA methyltransferase inhibitors (Martinez et al., 2006). Compounds that derepress or induce this reporter locus are identified by enumerating GFP positive cells using a laser-scanning microplate cytometer (Auld et al., 2006). This assay was screened against the MLSMR earlier (AID 597; (Johnson et al., 2008) and has been rescreened here against the expanded collection.
NCGC Assay Protocol Summary: Three hundred LDR cells in 5 uL per well were dispensed into black, clear-bottom 1536-well plates. Twenty-three nL compound was transferred to the assay plate and cells were incubated 30 hours at 37 C. Medium was removed, cells were washed two times with PBS, and GFP-positive cells were enumerated as fluorescent objects between the sizes of 20 to 120 um width and depth using an Acumen Explorer. References Auld, DS, Johnson, RL, Zhang, YQ, Veith, H, Jadhav, A, Yasgar, A, Simeonov, A, Zheng, W, Martinez, ED, Westwick, JK, Austin, CP, Inglese, J (2006). Fluorescent protein-based cellular assays analyzed by laser-scanning microplate cytometry in 1536-well plate format. Methods Enzymol 414: 566-89. Johnson, RL, Huang, W, Jadhav, A, Austin, CP, Inglese, J, Martinez, ED (2008). A quantitative high-throughput screen identifies potential epigenetic modulators of gene expression. Anal Biochem 375: 237-48. Martinez, ED, Dull, AB, Beutler, JA, Hager, GL (2006). High-content fluorescence-based screening for epigenetic modulators. Methods Enzymol 414: 21-36.
Potency is read from the fitted curve at half-maximal effect.

| Compound | Potency | GFP activation |
| --- | --- | --- |
| CC(=O)c1c(O)c(C)c(O)c(Cc2c(O)c3c(c(C(=O)/C=C\c4ccccc4)c2O)OC(C)(C)C=C3)c1O |  | -2.7% (inactive) |
| CC(C)(Cc1c[nH]c2ccc(Cl)cc12)NCCOc1ccccc1OCC1CC1 | inactive |  |
| COc1cc(Cn2c(N)c(C(=O)NCc3ccco3)c3nc4ccccc4nc32)cc(OC)c1OC |  | 1.22% (inactive) |
| CCOc1ccc(CNC(=O)c2cccc(Nc3nc4ccccc4n4nnnc34)c2)cc1OC | 20 µM (active) |  |
| NC[C@H](O)c1ccc(O)cc1 |  | 1.37% [at 16.9 µM] (inactive) |
| CC(C)(O)c1[se]c2ccccc2c1I |  | 3.15% (inactive) |
| N#CC(C#N)=Cc1cc(O)c(O)c([N+](=O)[O-])c1 | inactive and 17.8 µM (active) |  |
| COc1ccccc1-c1[se]c2ccccc2c1I |  | 0.901% (inactive) |
| C[C@]12CC[C@H](O)C[C@@H]1CC[C@H]1[C@H]2CC[C@]2(C)C(=O)CC[C@@H]12 | inactive |  |
| Fc1ccc(C(OCCN2CCN(C/C=C\c3ccccc3)CC2)c2ccc(F)cc2)cc1 |  | 3.24% (inactive) |
| CCCn1c(C(=O)c2ccccc2OC)nc2ccccc21 |  | -2.57% (inactive) |
| CC1=CC(=Cc2sc3ccccc3[n+]2C)C=C(C)O1 | 11.2 µM (active) |  |
| CCCCCCCCc1[se]c2ccccc2c1Br |  | 5.52% (inactive) |
| CN[C@@H]1C[C@H]2O[C@@](C)([C@@H]1OC)n1c3ccccc3c3c4c(c5c6ccccc6n2c5c31)C(=O)NC4 | inactive |  |
| C[C@@]12CC[C@H]3[C@@H](CC[C@]4(O)C[C@H](O)CC[C@@]34C=O)[C@]1(O)CC[C@@H]2C1=CC(=O)OC1 |  | 4.11% [at 16.9 µM] (inactive) |
